In PubChem BioAssay AID1347075 (National Center for Advancing Translational Sciences (NCATS), 2019):
Among all 400,000 compounds or so, about 5,500 (1.4%) were called active. Inconclusive results (about 9%) are left out. This is one part of a sample in which actives are shown more often than they occur. Values without a mark were called inactive. Calls follow the shape of the dose curve; as a rule, active = well fitted cell-killing curve with a large enough effect; inconclusive = small, poorly fitted or top-dose-only effect, or effect the other way; inactive = flat fitted curve, though single readings scatter.

test: qHTS assay for MDR1-selective chemotherapeutics: Primary screen using the parental adenocarcinoma cell KB-3-1; conditions: KB-3-1 viability, CellTiter-Glo ATP luminescence, 72 h; series mostly up to 46.1 µM; activity change, negative = cytotoxic: at the top concentration; also: nearly all actives have a fitted effect of over 60% in size
Summary of the method: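 Cytotoxicity in the drug-sensitive parental line KB-3-1 was scored as loss of CellTiter-Glo luminescence following 72 h incubation with compound. Values come from curve fitting of normalized concentration-response data.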
% is scaled to controls: 0 for no effect and ±100 for the full control effect; potency is read from the fitted curve at half-maximal effect.

Compound	activity change, negative = cytotoxic [%]	Potency
CCN(CC)S(=O)(=O)c1cc(C(=O)Nc2cc(S(=O)(=O)N3CCOCC3)ccc2N2CCCC2)ccc1F	-7.07	
Cc1nn(-c2ccccc2)c(Cl)c1/C=N/NC(=O)c1nn(C)cc1[N+](=O)[O-]		18.4 µM (active)
COc1ccc(N2CCN(C(=O)COc3ccc4c(C)cc(=O)oc4c3)CC2)cc1	14.4	
COc1cc2c(cc1OC)CN(C(=O)c1cc(S(=O)(=O)N3CCCCC3)ccc1Cl)CC2	0	
O=C(N/N=C/c1ccc(Cl)c(Cl)c1)c1ccc2nc[nH]c2c1		18.4 µM (active)
O=C(NCCCN1CCOCC1)c1cn(-c2ccccc2)nc1-c1ccc(F)cc1	2.18	
CCN(CC)CCNCC(=O)Nc1ccc(Oc2ccccc2)cc1	-6.12	
CNC(=O)c1ccsc1NC(=O)c1ccc(S(=O)(=O)N2CCc3ccccc32)cc1	-22.8	
COc1ccccc1NC(=O)C1=C(C)Nc2ncnn2C1c1sccc1C (stereo unspecified)	-2.47	
COc1ccc(S(=O)(=O)n2nc(C)c(S(=O)(=O)N3CCCCCC3)c2C)cc1	16.2	
COCCNc1nc(-n2nc(C)cc2C)nc2sc3c(c12)CCCC3		11.6 µM (active)
C[n+]1ccc(/C=C/c2c[nH]c3ccccc23)cc1		1.16 µM (active)
CCSc1ncc(Cl)c(C(=O)Nc2c(C(=O)c3ccccc3)oc3ccccc23)n1	1.5	
CCCc1ccc(OCc2ccc(C(=O)N/N=C/c3cccc([N+](=O)[O-])c3)o2)c(OC)c1		18.4 µM (active)
CCC(=O)N1CCc2cc(Br)cc(S(=O)(=O)NCc3ccc(Cl)cc3)c21	-8.85	
N#Cc1ccc[n+](CC(=O)c2ccc(F)cc2)c1	11	
COc1ccc(NC(=O)c2ccc3nc(C(C)C)oc3c2)cc1OC	-2.26	
O=C(Cc1ccccc1)N/N=C/c1ccc(Cl)cc1Cl	0.793	
COC(=O)c1sccc1S(=O)(=O)N(CC(=O)Nc1ccc(C)c(F)c1)c1ccc(C)c(C)c1	-20	
COc1ccc2c(c1OC)C(=O)OC2Nc1nc(-c2ccccc2)cs1 (stereo unspecified)		3.66 µM (active)
C/C(=N/Nc1ccc(Cl)cc1)c1cnnc(-c2ccccc2)n1	2.92	
Cc1ccc(C(CC(=O)O)Nc2nc(N3CCCCC3)nc(N3CCCCC3)n2)cc1 (stereo unspecified)	-2.2	
O=C(CNS(=O)(=O)c1cccs1)N1CCN(c2ccccc2Cl)CC1	5.47	
CCc1ccc2oc(-c3ccc(NC(=O)c4cc5ccccc5o4)cc3)nc2c1	-12.6	
Fc1ccc(-c2csc(-c3ccc(C4SCCS4)cc3)n2)cc1F	2.11	
COc1ccc(CCN2C(=O)N(c3cccc(OC)c3)C(=O)C2CC(=O)Nc2ccccc2)cc1 (stereo unspecified)	0	

Compound	activity change, negative = cytotoxic [%]	Potency
COc1cccc(N2CCN(S(=O)(=O)c3cc(Br)cc4c3N(C(=O)C3CC3)CC4)CC2)c1	-8.04	
CCCC(=O)Nc1nc2ccc(NC(=O)c3c(F)c(F)c(OC)c(F)c3F)cc2s1		2.59 µM (active)
Cc1ccc(Cn2c(C)c3cnn(CC(=O)NCc4ccccc4)c(=O)c3c2C)cc1		13 µM (active)
CCC(=O)N1CCc2cc(S(=O)(=O)NC(C(=O)Nc3ccc(C(C)=O)cc3)C(C)C)ccc21 (stereo unspecified)	17.2	
NC(=O)Nc1ccc(C(=O)OCC(=O)NC2CCCc3ccccc32)cc1 (stereo unspecified)	3.73	
Cc1ccc(C=O)cc1Cl	-8.55	
COc1ccc(C(F)(F)F)cc1NC(=O)c1sc2nc(-c3cccs3)ccc2c1N	-8.83	
Cc1ccc(-c2cc(C(=O)N/N=C/C=C/c3ccccc3)n[nH]2)o1	-26.5	
O=C(NCCCO)C(=O)Nc1c2c(nn1-c1ccc(F)cc1)CSC2	3.4	
COc1ccccc1NC(=O)c1cc(Cl)nnc1Cl		23.1 µM (active)
CCCCC(CCCC)c1ccc(C=Nc2ccc(/C=C/c3ccnc4ccccc34)cc2)cc1	0	
CCOc1ccc(CNCc2c(C(=O)O)c(C)n(Cc3cccc(OC)c3)c2C)cc1OC	4.24	
Fc1ccccc1Cc1ccc(Cl)nn1	4.26	
CCOC(=O)c1cc2occc2n1CC(=O)NC1CCC(C)CC1 (stereo unspecified)	1.34	
CCN(C(=O)CSc1nnc(C)n2c1cc1occc12)c1ccccc1	12.3	
Cc1oc2ncn(CC(C)C)c(=O)c2c1C(=O)N1CCN(c2ccccc2F)CC1	-0.942	
CC1CN(C(=O)N2CCC(C(=O)NCc3ccco3)CC2)c2cc(Cl)ccc2O1 (stereo unspecified)	-3.94	
COc1ccc(OC)c(S(=O)(=O)Nc2cccc(-c3ccc4nncn4n3)c2)c1	-7.93	
CCOc1ccccc1CNC(=O)C1CCCN(S(=O)(=O)c2ccc3c(ccn3C)c2)C1 (stereo unspecified)	-11.1	
CCc1ccc(C(=O)CC2(O)C(=O)N(CCc3ccccc3)c3ccc(Br)cc32)cc1 (stereo unspecified)	6.28	
O=C(Cn1nc(C(F)(F)F)c2c1CCCC2)Nc1ccc(Cl)cc1	0.234	
O=C(c1ccc(Oc2ccc(Cl)cc2)c([N+](=O)[O-])c1)N1CCCC1	-4.08	
COC(=O)c1ccccc1NC(=O)c1cnn(-c2ccc(F)cc2)c1-n1cccc1	-3.94	
Cc1cc2nc(NC(=O)c3ccc(S(=O)(=O)N4CCOCC4)cc3)sc2cc1C	22.1	
O=C(NCC(c1ccc(Cl)cc1)N1CCOCC1)c1ccccc1F (stereo unspecified)	-21.3	
